Experimental findings from PubChem BioAssay (NCI) are described below.

Common to all, as to assay: NCI-60 one-dose screen, 48 h (100 = growth as untreated, 0 = no growth, -100 = all killed)
Details in all cases: 10 µM unless noted

For experiment [1], the system named is NCI-H23 lung.
Experiment [2] relates to NCI-H226 lung.
Experiment [3] concerns NCI-H322M lung.
Experiment [4] relates to HOP-62 NSCLC.
For experiment [5], the system named is NCI-H460 lung.
In experiment [6] the test system is HOP-92 NSCLC.
Experiment [7] has as its system NCI-H522 lung.
Experiment [8] deals with A549/ATCC NSCLC.
The subject of experiment [9] is 786-0 renal.
Experiment [10] has as its system COLO 205 colon.
The test system of experiment [11] is DU-145 prostate.
The test system of experiment [12] is K-562 leukemia.
Experiment [13] has as its system MALME-3M melanoma.
For experiment [14], the system named is MDA-MB-231 breast.
Experiment [15] has as its system RXF 393 renal.
For experiment [16], the system named is SF-268 CNS.
The test system of experiment [17] is SF-295 CNS.
The test system of experiment [18] is SF-539 CNS.
The test system of experiment [19] is UACC-257 melanoma.
In experiment [20] the test system is M14 melanoma.

Compounds without any hit were thinned out: in the full panel of roughly 83,000, 20% have a hit.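 Values shown are percent growth following 48 h exposure of cells in 96-well plates to a single concentration of compound; below 10 was considered active.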 Values without a mark were called inactive. Active and inactive are the calls of the source.

`COc1ccc(-c2nc(SCC(=O)Nc3nc4ccc(C)cc4s3)[nH]c(=O)c2C#N)cc1OC`: the growth in experiment [1] is 103%; in experiment [2] it was 83.6%; in [3], 101%; in experiment [4], 74.8%; in [5] it was 100%; in [6] it was 102%. Moreover, the growth was 105% in experiment [7]; 105% in experiment [8]; 105% in experiment [9]; 115% in [10]; 114% in experiment [11]; 94.4% in experiment [12]. In addition, the growth was 103% in [13]; 97.9% in experiment [14]; 113% in experiment [15]; 95.9% in experiment [16]; 96.4% in [17]; 92.9% in experiment [18]. Further, the growth in [19] was 103%.
Turning to `ClCCn1cnc2c(SCc3ccccc3)ncnc21`, the growth in [1] was 72.4%; in experiment [2], 65.4%; in [3], 75.3%; in [4] it was 66.6%; in [5] it was 12.2%; in experiment [6] it was 63.7%. Moreover, the growth in experiment [7] was 65.8%; in experiment [8], 40%; in [9], 64.8%; in experiment [10], 52.4%; in [11], 63.3%; in experiment [12], 40.8%. Also, the growth in experiment [13] was 57.6%; in experiment [14], 75.6%; in [15], 87.8%; in experiment [16], 67.1%; in [17], 37.6%; in [18], 37.3%. Also, the growth in [19] was 62.4%.
For `Cc1ccc(NC(=O)c2cc3ccccc3cc2O)c(C)c1`, the growth is 71.9% in experiment [1]; 86.6% in [2]; 94.4% in experiment [3]; 89.3% in experiment [4]; 79.9% in [5]; 36.4% in experiment [6]. Further, the growth was -1.58% (active) in [7]; 106% in [8]; 84.7% in [9]; 78.5% in [10]; 96.3% in experiment [11]; 63.6% in experiment [12]. The growth in [13] was 69.8%; in experiment [14], 97.8%; in experiment [15], 113%; in experiment [16], 102%; in experiment [17], 94.1%; in [18], 78.7%. Moreover, the growth in [19] was 86.3%; in experiment [20] it was 86.9%.
For `Cc1ccc(NC(=O)c2sc3nc(C)c(C(O)c4ccccc4)cc3c2N)cc1` (stereo not given), the growth in experiment [1] is 26.4%; in experiment [2] it was 57.4%; in experiment [3], 56.8%; in [4], 31.2%; in [5], 2.88% (active); in [6] it was 58.8%. The growth is 7.09% (active) in experiment [7]; 22.7% in [8]; 40.3% in experiment [9]; -15.8% (active) in [10]; 23.9% in experiment [11]; 6.23% (active) in experiment [12]. Further, the growth is 49.1% in experiment [13]; 15.9% in experiment [14]; 39.3% in [15]; 49.5% in experiment [16]; 4.89% (active) in experiment [17]; -4.25% (active) in experiment [18]. Also, the figures for the growth in experiment [19] and in [20] were 60.2% and 16.3%, respectively.
As to `O=C(c1c[nH]c2ccccc12)c1n[nH]c(=S)n1-c1ccc([N+](=O)[O-])cc1`, the growth in experiment [1] is 91.8%; in experiment [2], 77.8%; in [3] it was 94.7%; in experiment [4] it was 87.4%; in [5], 95.7%; in [6], 80.3%. For the same molecule, the growth in experiment [7] is 84.7%; in [8], 81%; in [9], 115%; in [10], 96.8%; in experiment [11], 109%; in experiment [12] it was 83.3%. Further, the growth was 106% in [13]; 91.3% in [14]; 102% in experiment [15]; 95.4% in experiment [16]; 104% in experiment [17]; 94.1% in [18]. In [19], the growth is 99%.
As for `COc1ccc(OC)c(Nc2nnc(-c3cc(OC)c(OC)c(OC)c3)o2)c1`, the growth in experiment [1] was 90.5%; in experiment [2], 96.6%; in [3], 98.4%; in [4], 94.7%; in experiment [5], 107%; in [6] it was 107%. In addition, the growth in [7] is 76.6%; in [8] it was 101%; in [9], 95%; in [10], 104%; in experiment [11], 101%; in [12] it was 95.8%. Moreover, the growth was 88.8% in experiment [13]; 88.9% in [14]; 110% in [15]; 99.6% in experiment [16]; 101% in experiment [17]; 91.3% in experiment [18]. In experiment [19], the growth was 112%.
For `CCCC(O)Cn1ncc(C(=O)OCC)c1NC(=O)NCc1cccc(C(F)(F)F)c1` (stereo not given), the growth in experiment [1] was 80.1%; in experiment [2] it was 103%; in [3] it was 84.3%; in [4], 88.2%; in [5] it was 103%; in experiment [6] it was 58.8%. The growth in experiment [7] was 46.5%; in experiment [8] it was 95%; in [9], 80.1%; in [10], 109%; in experiment [11], 99.8%; in experiment [12], 46.9%. Also, the growth in experiment [13] was 92%; in [14], 95.1%; in [15], 113%; in [16], 103%; in experiment [17], 93.8%; in experiment [18] it was 94.3%. Further, in experiment [19], the growth is 101%.
As for `CC(=O)c1ccc(-n2cc(CN3CCN(c4cc5c(cc4F)c(=O)c(C(=O)O)cn5C4CC4)CC3)nn2)cc1`, the growth was 83.5% in experiment [1]; 69.6% in experiment [2]; 89.2% in experiment [3]; 78.7% in experiment [4]; 91.2% in experiment [5]; 79.9% in experiment [6]. Also, the growth in [7] was 89.2%; in experiment [8] it was 89.8%; in experiment [9], 87.9%; in [10], 110%; in [11], 104%; in experiment [12], 101%. The growth in experiment [13] was 94.9%; in experiment [14], 97.1%; in experiment [15], 72%; in [16] it was 85.3%; in experiment [17] it was 95.9%; in experiment [18], 92.6%. Moreover, the results for the growth in experiment [19] and in [20] were 96.7% and 90.1%, respectively.
